According to the supplement of paper PMC6089552:
The campaign covered roughly 3,200 compounds. About 300 (9.4%) showed activity. Many of the other results were omitted from the sample, so actives are more common in it than they were.

Tested on: A673/TR/shEF
Assay: cell viability (LOESS-normalised, relative to median of negative controls) (log2 ratio); higher = more viable cells (less compound effect), active = hit call of the paper (over 3 MAD below the median)
Conditions: treatment time: 72 h
How it was run: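 A673/TR/shEF Ewing sarcoma cells (1,500 per well, 384-well plates) were grown with or without doxycycline to induce EWS-FLI1 shRNA knockdown, starting 24 h before compounds. Library compounds at two or more concentrations, with DMSO controls, were added for three days. Cell viability was read by CellTiter-Glo luminescence on an Envision reader, then LOESS-corrected per plate, divided by the median of negative controls and log2-transformed. Hits were wells at least three median absolute deviations from the median of all screened wells.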

[1] = 0.25 µM, library screen: screen1, EWS-FLI1 expression: high (no doxycycline)
[2] = 0.25 µM, library screen: screen1, EWS-FLI1 expression: low (doxycycline-induced shRNA knockdown)
[3] = 2.5 µM, library screen: screen1, EWS-FLI1 expression: high (no doxycycline)
[4] = 2.5 µM, library screen: screen1, EWS-FLI1 expression: low (doxycycline-induced shRNA knockdown)
[5] = 0.025 µM, library screen: screen1, EWS-FLI1 expression: high (no doxycycline)
[6] = 0.025 µM, library screen: screen1, EWS-FLI1 expression: low (doxycycline-induced shRNA knockdown)
[7] = 0.25 µM, library screen: screen2, EWS-FLI1 expression: high (no doxycycline)
[8] = 0.25 µM, library screen: screen2, EWS-FLI1 expression: low (doxycycline-induced shRNA knockdown)
[9] = 2.5 µM, library screen: screen2, EWS-FLI1 expression: high (no doxycycline)
[10] = 2.5 µM, library screen: screen2, EWS-FLI1 expression: low (doxycycline-induced shRNA knockdown)
[11] = 25 µM, library screen: screen1, EWS-FLI1 expression: high (no doxycycline)
[12] = 25 µM, library screen: screen1, EWS-FLI1 expression: low (doxycycline-induced shRNA knockdown)
[13] = 0.103 µM, library screen: screen3, EWS-FLI1 expression: high (no doxycycline)
[14] = 0.103 µM, library screen: screen3, EWS-FLI1 expression: low (doxycycline-induced shRNA knockdown)
[15] = 0.308 µM, library screen: screen3, EWS-FLI1 expression: high (no doxycycline)
[16] = 0.308 µM, library screen: screen3, EWS-FLI1 expression: low (doxycycline-induced shRNA knockdown)
[17] = 0.926 µM, library screen: screen3, EWS-FLI1 expression: high (no doxycycline)
[18] = 0.926 µM, library screen: screen3, EWS-FLI1 expression: low (doxycycline-induced shRNA knockdown)
[19] = 2.8 µM, library screen: screen3, EWS-FLI1 expression: high (no doxycycline)
[20] = 2.8 µM, library screen: screen3, EWS-FLI1 expression: low (doxycycline-induced shRNA knockdown)
[21] = 8.3 µM, library screen: screen3, EWS-FLI1 expression: high (no doxycycline)
[22] = 8.3 µM, library screen: screen3, EWS-FLI1 expression: low (doxycycline-induced shRNA knockdown)
[23] = 25 µM, library screen: screen3, EWS-FLI1 expression: high (no doxycycline)
[24] = 25 µM, library screen: screen3, EWS-FLI1 expression: low (doxycycline-induced shRNA knockdown)

Measured: cell viability (log2)

CC(=O)O[C@H]1C[C@@H](OC(C)=O)C(C)(C)C2C[C@@H](OC(C)=O)[C@@]3(C)C4=CC(=O)OC(=O)[C@]4(C)CCC3[C@]21C (stereo partly drawn)
inactive: [1] 0.0349 | [2] 0.118 | [3] 0.174 | [4] 0.189

CC1(C)C(=O)[C@@H]2C[C@@]3(O)C4=CC(=O)O[C@@H](c5ccoc5)[C@]4(C)CCC3C(C)(C2=O)[C@H]1CC(=O)O (stereo partly drawn)
inactive: [1] 0.0688 | [2] 0.13 | [3] 0.086 | [4] 0.0264

O=C(O)c1ccc(OC2CSC2)cc1
inactive: [1] -0.0489 | [2] 0.0317 | [3] 0.0805 | [4] 0.0727

CN(C)c1ccc(/C=C2\C(=O)Nc3ccccc32)cc1
inactive: [5] 0.182 | [6] 0.00152 | [1] 0.171 | [2] 0.0583 | [4] 0.0499 | [12] 0.195
active: [7] -1.84 | [8] -0.565 | [3] -0.163 | [9] -2.61 | [10] -0.918 | [11] -0.158

CC(C)N1C(=O)/C(=C/c2ccc(N(C)C)cc2)SC1=S
inactive: [1] 0.23 | [2] 0.276 | [3] 0.232 | [4] 0.349

O=C1Nc2ccc(I)cc2/C1=C/c1cc(Br)c(O)c(Br)c1
inactive: [5] 0.115 | [6] -0.011 | [1] 0.134 | [2] -0.0458 | [7] 0.275 | [8] 0.0983 | [3] 0.0489 | [4] 0.0445 | [9] 0.0633 | [10] 0.123 | [11] -0.0847 | [12] 0.107

O=C(O)CN(CC(=O)O)Cc1cc2c(cc1O)Oc1cc(O)c(CN(CC(=O)O)CC(=O)O)cc1C21OC(=O)c2ccccc21
inactive: [1] 0.133 | [2] 0.0463 | [3] 0.15 | [4] 0.0168

COc1ccc(NC(=O)/C(=C/c2cccnc2)NC(=O)c2cccs2)cc1
inactive: [1] 0.123 | [2] 0.163 | [3] 0.1 | [4] 0.101

Brc1ccc(CN2CCN(Cc3ccco3)CC2)cc1
inactive: [1] 0.0694 | [2] 0.0304 | [3] 0.0829 | [4] -0.00775

CC1=C(C(=O)OC2CCCC2)C(c2coc3ccc(Cl)cc3c2=O)C2=C(CCCC2=O)N1 (stereo not drawn)
inactive: [1] 0.123 | [2] 0.0763 | [3] 0.136 | [4] -0.0126

CC(C)c1c(O)ccc2c1CC[C@H]1C(C)(C)CCC[C@]21C
inactive: [1] 0.0946 | [2] 0.115 | [3] 0.166 | [4] 0.269

CCN(CC)C(=S)SSC(=S)N(CC)CC
inactive: [13] 0.0335 | [14] 0.117 | [7] 0.112 | [8] 0.121 | [15] -0.158 | [16] 0.0728
active: [1] -1.42 | [2] -0.538 | [17] -4.24 | [18] -2.11 | [3] -2.82 | [4] -1.78 | [9] -4.17 | [10] -0.213 | [19] -4.24 | [20] -4.26 | [21] -4.26 | [22] -4.27 | [23] -4.26 | [24] -4.25

Cc1cc(Cl)ccc1OCC(O)CN1CCN(C)CC1 (stereo not drawn)
inactive: [1] 0.0377 | [2] 0.029 | [3] 0.0948 | [4] 0.184

N[C@@H](C=O)[C@@H](O)[C@H](O)[C@H](O)CO
inactive: [1] 0.0986 | [2] 0.0199 | [3] 0.192 | [4] 0.145

CN(C)CC/C=C1\c2ccccc2COc2ccccc21
inactive: [1] 0.126 | [2] 0.129 | [7] 0.0848 | [8] 0.0467 | [3] 0.131 | [4] 0.118 | [9] 0.142 | [10] 0.121

CN(C)CCC=C1c2ccccc2C=Cc2ccccc21
inactive: [1] 0.131 | [2] 0.0615 | [7] 0.206 | [8] 0.141 | [3] 0.117 | [4] 0.104 | [9] 0.126 | [10] 0.0683

CN(C)CCC=C1c2ccccc2CCc2ccccc21
inactive: [1] 0.0816 | [2] 0.086 | [8] 0.138 | [3] 0.144 | [4] 0.0763 | [9] 0.0454 | [10] 0.0908
active: [7] -0.148

COc1c(C2COc3cc4c(cc3C2=O)CC(O)C(C)(C)O4)ccc2c1CCC(C)(C)O2 (stereo not drawn)
inactive: [1] 0.0719 | [2] 0.0278 | [3] 0.0883 | [4] 0.0229

CNC(=O)CN(CCN(CCN(CC(=O)[O-])CC(=O)NC)CC(=O)[O-])CC(=O)[O-].O.[Gd+3]
inactive: [13] 0.106 | [14] -0.0293 | [15] 0.00861 | [16] 0.114 | [17] 0.0946 | [18] 0.0839 | [19] 0.127 | [20] 0.127 | [21] 0.0841 | [22] 0.116 | [23] 0.0924 | [24] 0.134
